Data reported in PubChem BioAssay (EPA / NIEHS).
The source made the active and inactive calls. Rule for the calls: active = hit-call score of the fitted dose curve at least 0.9, where 1 is the maximum; inactive = score below 0.9.

These compounds were tested on sulfotransferase 2A1 (SULT2A1), SULT2A1 (gene 6822) (assay: LTEA_HepaRG_SULT2A1: Life Technologies and Expression Analysis (LTEA) Assay for sulfotransferase 2A1 (SULT2A1) using HepaRG (AID 2283531)). Conditions: mRNA level, 48 h; actives raise or lower the signal.
Protocol: LTEA_HepaRG is a cell based, multiplexed-readout assay that uses HepaRG, a human liver cell line, with measurements taken at 48 hours after chemical dosing on a 96-well plate.LTEA_HepaRG_SULT2A1 is one of 102 assay component(s) measured in the LTEA HepaRG cell culture assay. It is a marker of NR mediated transport.Data from the assay component LTEA_HepaRG_SULT2A1 was analyzed into 1 endpoint. This assay endpoint, LTEA_HepaRG_SULT2A1, was analyzed with bidirectional fitting relative to DMSO as the negative control and baseline of activity. Using a type of inducible reporter, measures of mRNA induction for gain or loss-of-signal activity can be used to understand regulation of transcription factor activity. To generalize the intended target to other relatable targets, this assay endpoint is annotated to the transferase intended target family, where the subfamily is sulfotransferase.
A total of 1060 chemcials from the ToxCast library were tested in eight-point concentration-response experiments. Cell culture and cytotoxicity assays were conducted at Thermo Fisher Scientific's Custom Services facility (Madison, WI). A single lot of human HepaRG cells (Thermo Fisher Scientific, Frederick, MD) was used for the cell culture experiments. 96-well format collagen type I coated plates of human HepaRG cells were prepared using established methods. Briefly, cryopreserved HepaRG cells were thawed, plated at a density of approximately 100,000 cells/well in HepaRG Thaw, Plate, and General Purpose media (HPRG770, Thermo Fisher Scientific), and incubated for 48 hours. 0.5% DMSO was selected as vehicle control to balance the requisite need of DMSO in HepaRG cultures to maintain differentiation (for example, baseline metabolism, proportions of hepatocytes vs. cholangiocytes), while enabling further hepatic receptor pathway activation (for example, PXR and CAR) in response to chemical exposure. 48 hours after plating, the culture medium was replaced with HepaRG Serum-Free Incudtion Media. Cells were exposed to each test chemical in duplicate and maintained in CO2 incubators for another 48 hours. Chemical plates were thawed to room temperature and 200x concentrations of treatment groups were prepared. 8-point conentration-reponse curves were made with the highest exposure at 100 uM, followed by half-log dilutions, all in 0.5% DMSO. Each test plate contained variouse controls, induction positive controls (1mM phenobarbital), cytotoxicity positive controls ([…] aflatoxin B1), vehicle controls (0.5% DMSO), and total lysis controls (0.5% DMSO). Cell morphology images were taken using an Essen IncuCyte FLR automated microscope, with six 96-well plates imaged in about 24 minutes. Images were captured and exported and JPEG files. Spent culture media was transfered to black-well plates for the LDH assay, and remaining media was sorted at -80 C for later use. Cells were treated with RLT buffer and frozen until shipped for gene expression analysis. Total RNA was isolated from the cell suspension in 75 uL of Buffer RLT (Qiagen, Germantown, MD 20874) by Quintiles/Expression Analysis (Durham, NC) using a custom isolation procedure. Total RNA from each plate well was transferred to a preamplification plate. Fluidigm's 96.96 Dynamic ArrayTM (Fluidigm, Amsterdam, the Netherlands) technology was used for gene expression analyses by quantitative reverse transcription polymerase chain reaction (qRT-PCR, performed by Quintiles/Expression Analysis, Durham, NC)89. Standard TaqManTM Assays (Applied Biosystems/ThermoFisher Scientific, Foster City, CA) were used to assess the expression of 93 genes selected based on their selectivity and sensitivity to important hepatic receptors known to be modulated by environmental chemicals; importance in human hepatocyte functionality; and hepatotoxicity. […]
`CCCCc1nc2cccnc2n1Cc1ccc(-c2ccccc2-c2nnn[nH]2)cc1` was tested, and the outcome was “inactive”.
`CCCCCCCCCCCCCCOS(=O)(=O)O` was tested, and the outcome was “inactive”.
For `CCCCCCC(CCCCCCCCCCC(=O)OCC(COC(C)=O)OC(C)=O)OC(C)=O` (stereo not given), the outcome was “inactive”.
In the case of `CCc1nc(N)nc(N)c1-c1ccc(Cl)cc1`, the AC50 is reported as 1.33 µM (active).
In the case of `Oc1ccc(O)cc1`, the outcome is reported as “inactive”.
`COC(=O)[C@H]1[C@H]2C[C@@H]3c4[nH]c5cc(OC)ccc5c4CCN3C[C@H]2C[C@@H](OC(=O)c2cc(OC)c(OC)c(OC)c2)[C@@H]1OC` was tested, and the AC50 was 62.8 µM (active).
`Nc1nc(Cl)nc2c1ncn2[C@H]1C[C@H](O)[C@@H](CO)O1` was tested, and the AC50 was 2.81 µM (active).
`CC(=O)OCC(COC(C)=O)OC(C)=O` was tested, and the outcome was “inactive”.
`CCN(CC)CCOc1ccc(C(=C(Cl)c2ccccc2)c2ccccc2)cc1` was tested, and the AC50 was 79.3 µM (active).
In the case of `NCCOCCOCCN`, the outcome is reported as “inactive”.
With `Nc1nc(=S)c2[nH]cnc2[nH]1` the AC50 was 11.4 µM (active).
In the case of `O=C1OC(c2ccc(O)cc2)(c2ccc(O)cc2)c2ccccc21`, the outcome is reported as “inactive”.
For `O=NO`, the outcome was “inactive”.
`CCCCCCC(C=O)=Cc1ccccc1` was tested, and the outcome was “inactive”.
`CC(C)NCC(O)c1ccc(O)c(O)c1` (stereo not given) was tested, and the AC50 was 0.194 µM (active).
With `CC(N)=O` the outcome was “inactive”.
With `CN(C)C(=O)NC1(c2ccccc2)CCN(CC[C@@]2(c3ccc(F)c(F)c3)CN(C(=O)c3ccccc3)CCO2)CC1` the AC50 was 25.3 µM (active).
With `CS(=O)(=O)c1ccc([C@@H](C[C@H]2CCC(=O)C2)C(=O)Nc2cnccn2)cc1Cl` the outcome was “inactive”.
For `CCOCCOCCO`, the outcome was “inactive”.
In the case of `CCCCC(CC)CO` (stereo not given), the outcome is reported as “inactive”.
In the case of `O=C(O)CN(CC(=O)O)CC(=O)O`, the outcome is reported as “inactive”.
In the case of `C#CC(O)C(CC)CCCC` (stereo not given), the outcome is reported as “inactive”.
For `CCc1cc(C2=C(C(=O)O)N(c3ccccc3C(F)(F)F)S(=O)(=O)c3ccccc32)cc2c1OCO2`, the AC50 was 85.5 µM (active).
For `C=CCc1ccc(OC)c(OC)c1`, the outcome was “inactive”.
`CC(=O)O[C@]1(C(C)=O)CC[C@H]2[C@@H]3C=C(Cl)C4=CC(=O)[C@@H]5C[C@@H]5[C@]4(C)[C@H]3CC[C@@]21C` was tested, and the AC50 was 50 µM (active).
`COC(=O)CCCC(=O)OC` was tested, and the outcome was “inactive”.
With `CC(COCC(C)OC(=O)c1ccccc1)OC(=O)c1ccccc1` (stereo not given) the outcome was “inactive”.
`O=C(O)CC(O)(CC(=O)O)C(=O)O` was tested, and the outcome was “inactive”.
`CCCC[C@H]1CN(CC2CCOCC2)C(=O)OC12CCN(C1(C)CCN(C(=O)c3c(C)ncnc3C)CC1)CC2` was tested, and the outcome was “inactive”.
`S=c1[nH]c2ccccc2s1` was tested, and the outcome was “inactive”.
In the case of `Cc1c(C)c2c(c(C)c1O)CCC(C)(COc1ccc(CC3SC(=O)NC3=O)cc1)O2` (stereo not given), the AC50 is reported as 93.4 µM (active).
In the case of `Cc1occc(=O)c1O`, the outcome is reported as “inactive”.
For `Cc1cc(Cc2ccc(N)c(C)c2)ccc1N`, the outcome was “inactive”.
`CC1=C(C)S(=O)(=O)CCS1(=O)=O` was tested, and the outcome was “inactive”.
With `Cc1cc(SC2=C(O)C[C@@](CCc3ccc(N)cc3)(C(C)C)OC2=O)c(C(C)(C)C)cc1CO` the AC50 was 9.92 µM (active).
`CC(C)c1cccc(C(C)C)c1` was tested, and the outcome was “inactive”.
For `OCC(O)CO`, the outcome was “inactive”.
With `O=C(N[C@@H](c1ccccc1)[C@@H]1CCCCN1)c1cccc(C(F)(F)F)c1Cl` the AC50 was 78.9 µM (active).
For `Cn1cnc2c1c(=O)[nH]c(=O)n2C`, the outcome was “inactive”.
With `COc1ccc(OC(F)(F)F)cc1CN[C@H]1CCCN[C@H]1c1ccccc1` the AC50 was 81.2 µM (active).
